Inconclusive results are not listed. Values without a mark were called inactive. Calls come from the whole dose curve; as a rule, active = well fitted cell-killing curve with a large enough effect; inconclusive = small, poorly fitted or top-dose-only effect, or effect the other way; inactive = flat fitted curve, though single readings scatter.

The test can be described thus: MultiTox-Fluor Cytotoxicity Assay - LYMP1-001 - Dead Cells (AID 946).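 Note: cells exposed to compound for 16 h; 0% = DMSO and 100% = tetraoctylammonium bromide.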 To be noted: LYMP1-001 lymphoblastoid cells, dead-cell protease fluorescence; series mostly up to 92.2 µM; cytotoxicity (dead cells): at the top concentration. The text has this: NIH Chemical Genomics Center [NCGC]
NIH Molecular Libraries Screening Centers Network [MLSCN]
National Institutes of Environmental Health Sciences [NIEHS]
National Toxicology Program [NTP]
We have developed a 1536-well cell-based assay for quantitative high throughput screening (qHTS) against a number of cell lines to determine in vitro cytotoxicity of small molecules. This particular assay uses a human lymphoblastoid cell line (LYMP1-001) purchased from Coriell Institute for Medical Research.
NCGC Assay Protocol Summary:
The MultiTox-Fluor Cytotoxicity Assay (Promega) is a homogeneous method to simultaneously measure the relative number of live and dead cells in culture by detecting changes in cell membrane integrity. There are two fluorogenic peptide substrates in the assay reagent. Viable cells are determined when the cell-permeant substrate (GF-AFC) enters the cell and is cleaved by protease from live cells resulting in liberated fluorophore. This live-cell protease activity restricted to viable cells is proportional to cell number. The dead cells are determined by using fluorogenic cell-impermeant peptide substrate (bis-AAF-R110) which cleaved by dead cell proteases leaking from damaged cell membrane.
Using the MultiTox-Fluor Cytotoxicity Assay, the relative number of dead cells was measured in the lymphoblastoid cell line with complete culture medium following compound treatment for 16 hours. The assay was performed in opaque black Kalypsys 1536-well plates. In the screen, tetraoctylammonium bromide was used as positive control. Library compounds were measured for their ability to cause acute toxicity in the cell line, as reflected by an increase in dead cell protease activity, in a concentration-dependent manner. Data were normalized to the controls for basal activity (DMSO only) and 100% stimulation (15 uM tetraoctylammonium bromide). AC50 values were determined from concentration-response data modeled with the standard Hill equation.
qHTS protocol for MultiTox-Fluor Cytotoxicity assay
[Step] [Parameter] [Value] [Description]
1. Reagent; 5 uL; 2500 lymphoblastoid cells/well
2. Time; 5 hr; 37 C incubation
4. Controls; 23 nL; Tetraoctylammonium bromide 6.4pM to 92 uM
5. Time; 16 hr; 37 C incubation
6. Reagent; 5 uL; MuliTox-Fluor Assay reagent
7. Time; 60 min; Room Temperature
8. Detection; dead-cell fluorescence (Ex/Em=485/520); EnVision plate reader
Keywords: cytotoxicity, lymphoblastoid cell line, fluorescence, NTPHTS, NTPHTS_NCGC, NIEHS, EPA, DSSTox, MLSMR, MLSCN, NIH Roadmap, qHTS, NCGC
For the compound `O=Cc1cccc(Br)c1`, the “cytotoxicity (dead cells)” value was -15.3%.
For the compound `C/C(C=O)=C/c1ccccc1`, the “cytotoxicity (dead cells)” value was -3.08%.
For the compound `CC(C)Nc1ccccc1`, the “cytotoxicity (dead cells)” value was 0.795%.
`Cc1ccc(CO)cc1`: the “cytotoxicity (dead cells)” value was 4.97%.
In the case of `O=C(O)c1ccc(C(=O)O)cc1` it was -6.46%; in that of `O=C1CCCCC1`, 6.05%; in that of `CC(C)N(C)C`, -8.85%.
As for `Fc1ccccc1`, the “cytotoxicity (dead cells)” value is -2.15%.
`NC(=S)NNC(N)=S`: the “cytotoxicity (dead cells)” value was -16.3%.
In the case of `CCCOCC(C)O` (stereo not given) it was -0.517%; in that of `Cc1cccc2sc(N)nc12`, -4.42%; in that of `CCCCC(=O)N(C)C`, -17.3%.
The same measure for `Oc1cccc(Nc2ccccc2)c1`: -6.69%; for `Nc1ccccc1[N+](=O)[O-]`: -10.6%; for `Cc1cc(C)cc(O)c1`: -7.07%.
In the case of `ON=C1CCCCC1`, the “cytotoxicity (dead cells)” value was 0.177%.
For `CCN(C(=O)N(CC)c1ccccc1)c1ccccc1`, the “cytotoxicity (dead cells)” value is 6.82%.
In the case of `CC(N)CN` (stereo not given) it was -12.4%.
In the case of `Cc1ccc([N+](=O)[O-])c(N)c1` it was -2.39%.
For the compound `CCOCCO`, the “cytotoxicity (dead cells)” value was 4.76%.
As for `Nc1nc(CC(=O)O)cs1`, the “cytotoxicity (dead cells)” value was -11.5%.
On to `COC(=O)CC#N`, for which the “cytotoxicity (dead cells)” value is 1.95%.
As for `C=C(C)OC(C)=O`, the “cytotoxicity (dead cells)” value was 1.86%.
For the compound `CC(C)(C)c1ccc(OCC2CO2)cc1` (stereo not given), the “cytotoxicity (dead cells)” value was 16.9%.
Take `Cc1cccc(C(=O)O)c1`: the “cytotoxicity (dead cells)” value was 6.5%.
Consider `C=CC(=O)NC(C)C`, for which the “cytotoxicity (dead cells)” value was -1.81%.
For `Clc1ccccn1`, the “cytotoxicity (dead cells)” value was 1.41%.
In the case of `OC(CCl)CCl` it was -7.15%; in that of `CCCCCCCN`, -16.5%.
With `CCOc1ccc(NC(C)=O)cc1N`, the “cytotoxicity (dead cells)” value was 1.26%.
In the case of `Cc1cc(C)c(N)cc1C` it was -15.8%.
For the compound `Cc1ccc(C)c(O)c1`, the “cytotoxicity (dead cells)” value was -1.11%.
On to `O=[N+]([O-])c1c(Cl)cc(Cl)cc1Cl`, for which the “cytotoxicity (dead cells)” value is 10.5%.
In the case of `O=C(O)c1c(Cl)cccc1Cl`, the “cytotoxicity (dead cells)” value is -0.707%.
Consider `O=C1CCC(=O)O1`, for which the “cytotoxicity (dead cells)” value is -9.65%.
As to `C=CCOC(=O)CCCCCCCC`, the “cytotoxicity (dead cells)” value is 5.04%.
Consider `COC(=O)CS`, for which the “cytotoxicity (dead cells)” value is 1.42%.
On to `Cc1ccc(C)o1`, for which the “cytotoxicity (dead cells)” value was 5.8%.
In the case of `CC(=O)c1cccc([N+](=O)[O-])c1`, the “cytotoxicity (dead cells)” value was -2.11%.
The same measure for `OC/C(Br)=C(\Br)CO`: 7.59%.

The values are drawn from PubChem BioAssay (NCATS).
